# Experimental data reported in article PMC7862700, “An all-to-all approach to the identification of sequence-specific readers for epigenetic DNA modifications on cytosine”.
# Tests used:
# Assay in all cases: DAPPL (digital affinity profiling via proximity ligation, sequencing); 10 mM Tris-HCl pH 7.5, 50 mM NaCl, 1 mM DTT, 4% glycerol, room temperature, 30 min; GST-TFs on glutathione beads, 16-mer random dsDNA library, 0.1% formaldehyde crosslink after washing; high values mean tight binding
# Conditions in all cases: protein: recombinant; tags: N-terminal GST; dsDNA, one strand shown
# ELK1 = molecular target: T1, ELK1 (Homo sapiens, UniProt P19419 1-428)
# T1 sequence: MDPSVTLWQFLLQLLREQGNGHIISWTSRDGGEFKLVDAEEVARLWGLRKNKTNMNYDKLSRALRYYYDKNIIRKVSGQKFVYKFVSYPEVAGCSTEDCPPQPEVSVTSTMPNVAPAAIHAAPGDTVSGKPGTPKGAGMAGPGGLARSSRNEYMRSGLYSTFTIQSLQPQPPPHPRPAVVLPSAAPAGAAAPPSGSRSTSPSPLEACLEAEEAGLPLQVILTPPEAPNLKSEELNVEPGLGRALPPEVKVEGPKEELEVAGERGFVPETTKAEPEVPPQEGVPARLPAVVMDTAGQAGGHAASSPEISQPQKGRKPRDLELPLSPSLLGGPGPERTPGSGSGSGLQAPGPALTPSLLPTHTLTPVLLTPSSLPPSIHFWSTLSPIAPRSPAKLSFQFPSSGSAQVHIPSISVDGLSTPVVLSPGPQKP
# Summary of the method: (§1)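 A tag-only sample was pooled with DNA-barcoded human transcription factors that had been expressed in yeast as GST fusions and captured on glutathione beads. The pools were incubated for 30 min at room temperature with 200 nmole of a random double-stranded 16-mer DNA library in Tris/NaCl/DTT/glycerol buffer, then washed, crosslinked with 0.1% formaldehyde, proximity-ligated (BsaI/T4 ligase, 1 h, 37 °C), PCR-amplified and sequenced on an Illumina NextSeq500. Binding signal is each hexamer's read frequency for a factor divided by its frequency for the tag-only sample.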
# ERG = molecular target: T2, ERG (Homo sapiens, UniProt P11308 1-479)
# T2 sequence: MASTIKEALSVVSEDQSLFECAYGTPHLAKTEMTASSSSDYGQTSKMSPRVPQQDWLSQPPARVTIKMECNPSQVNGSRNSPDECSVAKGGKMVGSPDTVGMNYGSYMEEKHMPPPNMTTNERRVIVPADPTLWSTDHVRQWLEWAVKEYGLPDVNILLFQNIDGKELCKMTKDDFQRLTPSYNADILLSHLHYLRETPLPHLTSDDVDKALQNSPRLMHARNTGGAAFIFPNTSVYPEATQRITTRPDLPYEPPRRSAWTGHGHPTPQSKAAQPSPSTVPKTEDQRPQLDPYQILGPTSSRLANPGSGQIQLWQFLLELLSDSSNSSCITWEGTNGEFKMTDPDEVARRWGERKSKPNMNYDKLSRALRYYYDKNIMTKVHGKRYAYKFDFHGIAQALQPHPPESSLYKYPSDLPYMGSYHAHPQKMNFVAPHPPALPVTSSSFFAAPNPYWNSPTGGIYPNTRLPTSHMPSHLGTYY
# Summary of the method: as §1
# ELF1 = ELF1 (Homo sapiens, UniProt P32519 1-619)
# Chain of ELF1 (P32519 whole entry): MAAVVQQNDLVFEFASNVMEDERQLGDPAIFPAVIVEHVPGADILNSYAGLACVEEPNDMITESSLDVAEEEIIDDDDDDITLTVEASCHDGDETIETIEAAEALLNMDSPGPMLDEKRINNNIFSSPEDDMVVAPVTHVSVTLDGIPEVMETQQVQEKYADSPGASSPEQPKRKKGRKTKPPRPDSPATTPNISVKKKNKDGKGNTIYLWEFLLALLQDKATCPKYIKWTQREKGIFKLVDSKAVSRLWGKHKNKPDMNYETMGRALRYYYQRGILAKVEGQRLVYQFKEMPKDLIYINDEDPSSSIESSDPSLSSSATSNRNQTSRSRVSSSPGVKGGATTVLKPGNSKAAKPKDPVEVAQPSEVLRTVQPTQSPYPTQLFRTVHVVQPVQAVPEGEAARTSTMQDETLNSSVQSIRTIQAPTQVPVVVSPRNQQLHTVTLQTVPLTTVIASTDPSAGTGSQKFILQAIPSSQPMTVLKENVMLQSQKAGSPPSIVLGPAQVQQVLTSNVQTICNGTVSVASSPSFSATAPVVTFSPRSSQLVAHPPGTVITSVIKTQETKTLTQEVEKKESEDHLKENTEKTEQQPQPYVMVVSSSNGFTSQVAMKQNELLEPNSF
# Summary of the method: as §1
# EHF = molecular target: T3, EHF (Homo sapiens, UniProt Q9NZC4 1-300)
# T3 sequence: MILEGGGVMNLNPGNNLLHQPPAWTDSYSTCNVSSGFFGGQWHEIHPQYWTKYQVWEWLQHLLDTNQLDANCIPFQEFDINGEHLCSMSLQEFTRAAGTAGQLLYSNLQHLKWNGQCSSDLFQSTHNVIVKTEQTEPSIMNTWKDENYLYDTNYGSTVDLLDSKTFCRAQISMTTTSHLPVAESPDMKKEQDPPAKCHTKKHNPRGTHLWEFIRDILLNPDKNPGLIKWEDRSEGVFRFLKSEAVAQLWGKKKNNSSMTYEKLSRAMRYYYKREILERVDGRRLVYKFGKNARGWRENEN
# Summary of the method: as §1
# SPIB = SPIB (Homo sapiens, UniProt Q01892 1-262)
# Chain of SPIB (Q01892 whole entry): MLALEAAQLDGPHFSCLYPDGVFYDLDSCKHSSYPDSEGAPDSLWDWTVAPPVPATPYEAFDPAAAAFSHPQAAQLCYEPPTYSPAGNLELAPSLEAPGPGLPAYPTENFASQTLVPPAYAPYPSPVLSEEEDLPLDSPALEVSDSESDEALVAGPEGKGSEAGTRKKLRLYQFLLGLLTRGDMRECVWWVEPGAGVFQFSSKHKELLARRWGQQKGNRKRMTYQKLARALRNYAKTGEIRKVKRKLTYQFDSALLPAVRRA
# Summary of the method: as §1
# FEV = molecular target: T4, FEV (Homo sapiens, UniProt Q99581 1-238)
# T4 sequence: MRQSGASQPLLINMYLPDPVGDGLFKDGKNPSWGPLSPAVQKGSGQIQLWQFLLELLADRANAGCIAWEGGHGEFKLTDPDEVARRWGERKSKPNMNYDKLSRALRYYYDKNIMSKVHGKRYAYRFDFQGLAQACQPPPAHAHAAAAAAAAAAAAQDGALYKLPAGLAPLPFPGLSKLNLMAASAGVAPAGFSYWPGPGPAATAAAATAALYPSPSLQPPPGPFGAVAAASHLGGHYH
# Summary of the method: as §1
# ETV5 = ETV5 (Homo sapiens, UniProt P41161 1-510)
# Chain of ETV5 (P41161 whole entry): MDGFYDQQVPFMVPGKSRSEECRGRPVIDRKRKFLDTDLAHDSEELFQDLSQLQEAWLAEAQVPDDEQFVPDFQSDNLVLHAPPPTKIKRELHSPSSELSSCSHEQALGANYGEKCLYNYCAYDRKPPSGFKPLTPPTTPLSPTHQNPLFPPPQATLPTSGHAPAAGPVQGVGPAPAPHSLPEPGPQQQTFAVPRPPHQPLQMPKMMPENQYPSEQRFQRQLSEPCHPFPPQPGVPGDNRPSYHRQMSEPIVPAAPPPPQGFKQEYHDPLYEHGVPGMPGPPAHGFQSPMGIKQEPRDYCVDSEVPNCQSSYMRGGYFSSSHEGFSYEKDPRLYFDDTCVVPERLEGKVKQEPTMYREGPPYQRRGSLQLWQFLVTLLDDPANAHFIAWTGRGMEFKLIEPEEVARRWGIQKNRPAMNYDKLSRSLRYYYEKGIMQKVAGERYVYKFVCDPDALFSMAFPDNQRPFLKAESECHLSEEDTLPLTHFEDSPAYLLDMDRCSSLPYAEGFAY
# Summary of the method: as §1
# ELF4 = ELF4 (Homo sapiens, UniProt Q99607 1-663)
# Chain of ELF4 (Q99607 whole entry): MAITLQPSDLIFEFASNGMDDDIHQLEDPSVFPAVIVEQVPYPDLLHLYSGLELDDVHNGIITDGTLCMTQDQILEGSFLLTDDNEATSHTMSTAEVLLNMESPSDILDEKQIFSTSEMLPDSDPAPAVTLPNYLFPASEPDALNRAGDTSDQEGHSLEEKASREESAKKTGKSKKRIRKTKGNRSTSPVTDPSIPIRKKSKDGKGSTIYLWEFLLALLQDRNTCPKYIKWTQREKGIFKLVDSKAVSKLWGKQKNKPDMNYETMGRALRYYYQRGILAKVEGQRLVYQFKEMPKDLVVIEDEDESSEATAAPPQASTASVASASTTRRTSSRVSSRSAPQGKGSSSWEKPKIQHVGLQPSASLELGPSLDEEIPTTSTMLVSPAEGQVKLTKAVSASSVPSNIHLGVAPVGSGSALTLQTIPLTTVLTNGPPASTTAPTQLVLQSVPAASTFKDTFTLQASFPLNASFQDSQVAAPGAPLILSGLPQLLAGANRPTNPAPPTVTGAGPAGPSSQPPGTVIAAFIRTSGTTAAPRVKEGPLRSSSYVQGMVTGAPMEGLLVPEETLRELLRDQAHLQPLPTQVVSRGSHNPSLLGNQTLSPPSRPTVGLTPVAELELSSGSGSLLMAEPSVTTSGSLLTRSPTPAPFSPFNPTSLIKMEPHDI
# Summary of the method: as §1
# ELK4 = molecular target: T5, ELK4 (Homo sapiens, UniProt P28324-2 1-405)
# T5 sequence: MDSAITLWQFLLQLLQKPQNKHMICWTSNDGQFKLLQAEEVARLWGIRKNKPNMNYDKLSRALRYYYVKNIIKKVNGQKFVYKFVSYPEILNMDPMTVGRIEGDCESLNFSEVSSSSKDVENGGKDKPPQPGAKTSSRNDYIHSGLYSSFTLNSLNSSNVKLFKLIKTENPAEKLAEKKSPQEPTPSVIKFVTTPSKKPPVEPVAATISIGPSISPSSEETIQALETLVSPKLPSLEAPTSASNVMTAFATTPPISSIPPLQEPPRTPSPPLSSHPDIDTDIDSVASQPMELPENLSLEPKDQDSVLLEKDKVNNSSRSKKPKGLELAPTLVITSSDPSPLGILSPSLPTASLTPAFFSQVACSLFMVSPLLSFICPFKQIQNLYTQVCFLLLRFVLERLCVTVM
# Summary of the method: as §1
# ETV1 = ETV1 (Homo sapiens, UniProt P50549 1-477)
# Chain of ETV1 (P50549 whole entry): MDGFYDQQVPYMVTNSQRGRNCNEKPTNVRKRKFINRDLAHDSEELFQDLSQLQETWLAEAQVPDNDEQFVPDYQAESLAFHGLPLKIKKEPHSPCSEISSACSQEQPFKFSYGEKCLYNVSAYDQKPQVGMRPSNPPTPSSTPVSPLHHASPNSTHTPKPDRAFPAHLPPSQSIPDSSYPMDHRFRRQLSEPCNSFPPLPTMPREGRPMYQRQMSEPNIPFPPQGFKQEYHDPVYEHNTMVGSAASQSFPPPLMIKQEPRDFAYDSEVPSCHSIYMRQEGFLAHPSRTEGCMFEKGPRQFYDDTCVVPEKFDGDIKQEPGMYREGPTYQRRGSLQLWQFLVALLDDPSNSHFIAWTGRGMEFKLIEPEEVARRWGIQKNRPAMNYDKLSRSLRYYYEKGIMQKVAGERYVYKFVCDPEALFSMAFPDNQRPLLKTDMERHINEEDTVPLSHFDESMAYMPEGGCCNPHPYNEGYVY
# Summary of the method: as §1
# ERF = molecular target: T6, ERF (Homo sapiens, UniProt P50548 1-548)
# T6 sequence: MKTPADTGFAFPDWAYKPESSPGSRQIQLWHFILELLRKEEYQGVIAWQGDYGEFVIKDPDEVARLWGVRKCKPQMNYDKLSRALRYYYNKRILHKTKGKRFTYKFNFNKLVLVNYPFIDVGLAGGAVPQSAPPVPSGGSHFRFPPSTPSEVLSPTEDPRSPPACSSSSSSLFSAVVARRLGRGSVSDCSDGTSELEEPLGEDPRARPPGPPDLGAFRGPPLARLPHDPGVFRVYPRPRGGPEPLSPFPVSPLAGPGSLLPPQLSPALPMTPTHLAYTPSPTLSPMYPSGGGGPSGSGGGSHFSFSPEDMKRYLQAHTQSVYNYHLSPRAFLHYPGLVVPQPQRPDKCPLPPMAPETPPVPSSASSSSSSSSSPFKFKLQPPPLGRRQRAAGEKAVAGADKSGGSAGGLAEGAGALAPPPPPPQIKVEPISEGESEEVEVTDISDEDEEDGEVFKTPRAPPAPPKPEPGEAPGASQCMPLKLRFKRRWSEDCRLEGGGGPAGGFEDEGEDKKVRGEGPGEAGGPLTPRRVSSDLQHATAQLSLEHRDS
# Summary of the method: as §1
# ETV3L = molecular target: T7, ETV3L (Homo sapiens, UniProt Q6ZN32 1-361)
# T7 sequence: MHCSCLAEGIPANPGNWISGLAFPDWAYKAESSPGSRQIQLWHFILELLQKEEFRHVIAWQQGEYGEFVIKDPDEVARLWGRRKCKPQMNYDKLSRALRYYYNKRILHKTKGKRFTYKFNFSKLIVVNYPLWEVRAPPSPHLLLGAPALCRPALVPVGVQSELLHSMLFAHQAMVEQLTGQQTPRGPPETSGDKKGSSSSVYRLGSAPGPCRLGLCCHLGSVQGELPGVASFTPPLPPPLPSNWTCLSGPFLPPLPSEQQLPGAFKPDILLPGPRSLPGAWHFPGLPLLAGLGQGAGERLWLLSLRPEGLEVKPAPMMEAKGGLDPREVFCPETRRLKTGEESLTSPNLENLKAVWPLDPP
# Summary of the method: as §1
# ETS2 = molecular target: T8, ETS2 (Homo sapiens, UniProt P15036 1-469)
# T8 sequence: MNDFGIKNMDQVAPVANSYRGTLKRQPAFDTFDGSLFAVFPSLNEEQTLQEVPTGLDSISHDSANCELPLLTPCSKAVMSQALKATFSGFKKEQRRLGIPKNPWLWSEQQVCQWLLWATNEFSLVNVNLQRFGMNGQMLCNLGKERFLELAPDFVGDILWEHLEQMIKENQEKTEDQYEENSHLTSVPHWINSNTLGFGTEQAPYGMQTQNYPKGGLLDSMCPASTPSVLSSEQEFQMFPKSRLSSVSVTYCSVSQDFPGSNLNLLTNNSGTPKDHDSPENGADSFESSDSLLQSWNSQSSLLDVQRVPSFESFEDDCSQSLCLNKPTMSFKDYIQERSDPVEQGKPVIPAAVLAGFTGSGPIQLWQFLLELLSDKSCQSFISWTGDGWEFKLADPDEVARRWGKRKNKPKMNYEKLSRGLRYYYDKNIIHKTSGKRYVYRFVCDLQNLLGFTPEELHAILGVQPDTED
# Summary of the method: as §1
# SPDEF = molecular target: T9, SPDEF (Homo sapiens, UniProt O95238 1-335)
# T9 sequence: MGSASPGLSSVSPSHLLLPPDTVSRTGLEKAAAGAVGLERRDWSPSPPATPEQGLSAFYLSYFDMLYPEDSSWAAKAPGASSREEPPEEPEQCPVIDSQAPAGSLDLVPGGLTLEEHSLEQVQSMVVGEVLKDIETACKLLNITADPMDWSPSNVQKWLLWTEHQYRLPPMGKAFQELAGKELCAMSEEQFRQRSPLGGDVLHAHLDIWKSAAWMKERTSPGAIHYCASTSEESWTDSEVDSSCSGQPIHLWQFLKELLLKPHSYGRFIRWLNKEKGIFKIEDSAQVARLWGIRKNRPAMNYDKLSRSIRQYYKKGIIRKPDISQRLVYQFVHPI
# Summary of the method: as §1
# ETV7 = molecular target: T10, ETV7 (Homo sapiens, UniProt Q9Y603 1-341)
# T10 sequence: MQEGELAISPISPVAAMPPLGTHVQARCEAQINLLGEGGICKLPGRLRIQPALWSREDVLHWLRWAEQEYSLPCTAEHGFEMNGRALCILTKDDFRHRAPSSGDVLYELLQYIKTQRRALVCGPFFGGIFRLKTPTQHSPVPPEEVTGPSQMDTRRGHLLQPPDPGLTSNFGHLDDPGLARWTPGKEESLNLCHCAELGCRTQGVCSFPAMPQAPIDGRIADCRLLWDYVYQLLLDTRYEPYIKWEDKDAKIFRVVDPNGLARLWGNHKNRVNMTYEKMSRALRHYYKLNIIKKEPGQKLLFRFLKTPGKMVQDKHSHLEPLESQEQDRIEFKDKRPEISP
# Summary of the method: as §1
# ETV3 = molecular target: T11, ETV3 (Homo sapiens, UniProt P41162-2 1-143)
# T11 sequence: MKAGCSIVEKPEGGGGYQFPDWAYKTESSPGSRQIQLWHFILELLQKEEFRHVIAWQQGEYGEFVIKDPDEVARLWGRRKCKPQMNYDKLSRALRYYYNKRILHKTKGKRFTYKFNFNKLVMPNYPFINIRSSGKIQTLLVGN
# Summary of the method: as §1
# ETV6 = ETV6 (Homo sapiens, UniProt P41212 1-452)
# Chain of ETV6 (P41212 whole entry): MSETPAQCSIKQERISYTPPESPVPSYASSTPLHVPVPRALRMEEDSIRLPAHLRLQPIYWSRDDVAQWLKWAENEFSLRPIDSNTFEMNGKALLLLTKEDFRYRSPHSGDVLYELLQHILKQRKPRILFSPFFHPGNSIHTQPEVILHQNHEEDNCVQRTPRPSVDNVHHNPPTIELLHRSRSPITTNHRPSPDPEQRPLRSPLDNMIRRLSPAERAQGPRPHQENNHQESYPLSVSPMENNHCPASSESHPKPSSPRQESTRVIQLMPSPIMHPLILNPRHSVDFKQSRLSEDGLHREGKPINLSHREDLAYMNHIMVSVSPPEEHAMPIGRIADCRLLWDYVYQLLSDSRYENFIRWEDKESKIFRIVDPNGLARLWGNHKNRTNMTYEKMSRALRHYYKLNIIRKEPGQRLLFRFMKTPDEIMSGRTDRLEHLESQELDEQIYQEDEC
# Summary of the method: as §1
sequence,measurement,setting,value
GGTACA,binding signal,ELK1,"1.08 fold enrichment (6-mer frequency, TF over GST control)"
same,binding signal,ERG,"1.09 fold enrichment (6-mer frequency, TF over GST control)"
same,binding signal,ELF1,"1.03 fold enrichment (6-mer frequency, TF over GST control)"
same,binding signal,EHF,"1.05 fold enrichment (6-mer frequency, TF over GST control)"
same,binding signal,SPIB,"1.11 fold enrichment (6-mer frequency, TF over GST control)"
same,binding signal,FEV,"1.03 fold enrichment (6-mer frequency, TF over GST control)"
same,binding signal,ETV5,"1.05 fold enrichment (6-mer frequency, TF over GST control)"
same,binding signal,ELF4,"1 fold enrichment (6-mer frequency, TF over GST control)"
same,binding signal,ELK4,"1.11 fold enrichment (6-mer frequency, TF over GST control)"
same,binding signal,ETV1,"1.07 fold enrichment (6-mer frequency, TF over GST control)"
same,binding signal,ERF,"1.09 fold enrichment (6-mer frequency, TF over GST control)"
same,binding signal,ETV3L,"1.04 fold enrichment (6-mer frequency, TF over GST control)"
same,binding signal,ETS2,"1.03 fold enrichment (6-mer frequency, TF over GST control)"
same,binding signal,SPDEF,"1.11 fold enrichment (6-mer frequency, TF over GST control)"
same,binding signal,ETV7,"1.11 fold enrichment (6-mer frequency, TF over GST control)"
same,binding signal,ETV3,"1.09 fold enrichment (6-mer frequency, TF over GST control)"
same,binding signal,ETV6,"1.11 fold enrichment (6-mer frequency, TF over GST control)"
